Laboratory results: PubChem BioAssay (EPA / NIEHS)
Results filed as inconclusive are left out. Active and inactive are the calls of the source. The calls were made as follows: active = hit-call score of the fitted dose curve at least 0.9, where 1 is the maximum; inconclusive = response in the unintended direction; inactive = score below 0.9.

biological target: Oxysterols receptor LXR-beta (Homo sapiens) (UniProt P55055); experiment: ATG_LXRb_TRANS: Attagene TRANS-FACTORIAL HepG2 Assay for human Liver X Receptor beta (LXRb) (AID 2282981); settings: HepG2 Attagene TRANS GAL4-LXRb reporter, mRNA
How it was run: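 HepG2 cells transiently transfected with GAL4-UAS reporter units for chimeric NR-Gal4 proteins, dosed for 24 h. Reporter transcripts measured by RT-PCR and capillary electrophoresis; gain-of-signal fitting relative to DMSO.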

Sequence of Oxysterols receptor LXR-beta (Homo sapiens) (P55055 whole entry, looked up, the tested form may be a part): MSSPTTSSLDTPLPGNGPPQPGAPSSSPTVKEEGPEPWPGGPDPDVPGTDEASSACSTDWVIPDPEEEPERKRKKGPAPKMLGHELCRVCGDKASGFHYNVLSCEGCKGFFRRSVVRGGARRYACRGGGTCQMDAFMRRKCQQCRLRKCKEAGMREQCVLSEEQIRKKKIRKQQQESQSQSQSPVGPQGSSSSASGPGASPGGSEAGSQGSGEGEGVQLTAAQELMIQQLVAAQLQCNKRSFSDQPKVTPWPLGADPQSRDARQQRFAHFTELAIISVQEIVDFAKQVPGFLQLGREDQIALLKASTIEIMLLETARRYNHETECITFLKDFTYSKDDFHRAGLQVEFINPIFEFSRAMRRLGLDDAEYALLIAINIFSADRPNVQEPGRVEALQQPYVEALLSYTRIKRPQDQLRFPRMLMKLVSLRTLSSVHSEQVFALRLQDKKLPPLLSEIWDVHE

Structure (SMILES) | outcome
C=C(C)C(=O)OCCC(F)(F)C(F)(F)C(F)(F)C(F)(F)C(F)(C(F)(F)F)C(F)(F)F | inactive
CCN(CC)c1ccc2c(C)cc(=O)oc2c1 | inactive
CC(C)(C)c1ccc(OC2CCCCC2O)cc1 (configuration not stated) | inactive
C=CC(F)(F)C(F)(F)C(F)(F)C(F)(F)C(F)(F)C(F)(F)C(F)(F)C(F)(F)C=C | inactive
CCC(=O)OCCc1ccccc1 | inactive
C1COCCN1 | inactive
C(=C(c1ccccc1)c1ccccc1)c1ccccc1 | inactive
CCc1ccc(C(c2ccc(CC)cc2)C(Cl)Cl)cc1 | inactive
C=CC(=O)OCC(F)(F)C(F)(F)C(F)(F)C(F)(F)COC(=O)C=C | inactive
O=P(O)(O)OCCC(F)(F)C(F)(F)C(F)(F)C(F)(F)C(F)(F)C(F)(F)F | inactive
FC(F)(Br)C(F)(F)C(F)(F)C(F)(F)C(F)(F)C(F)(F)Br | inactive
CCCCCCCCC(F)(F)C(F)(F)C(F)(F)C(F)(F)C(F)(F)C(F)(F)F | inactive
Nc1cc(Cl)c(N)c(Cl)c1 | inactive
CCCCCCC(C)OC(=O)CCCCC(=O)OC(C)CCCCCC (configuration not stated) | inactive
O=C(C=Cc1ccccc1)OCC=Cc1ccccc1 | inactive
O=C(CC(=O)C(F)(F)C(F)(F)F)C(F)(F)F | inactive
FC(F)(F)C(F)(F)C(F)(F)C(F)(F)C(F)(F)CCI | inactive
CNC(=S)NC | inactive
C=CC(=O)OCC(F)(F)C(F)(F)C(F)(F)C(F)(F)C(F)(F)C(F)(F)C(F)(F)F | inactive

test system: not listed separately; experiment: ATG_M_06_TRANS: Attagene TRANS-FACTORIAL HepG2 Assay for M06 Transcription Factor (Internal Marker) (AID 2282983); settings: HepG2 Attagene TRANS M06 internal marker reporter;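 also: reporter transcript level by RT-PCR then capillary electrophoresis fluorescence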
How it was run: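 Measured by capillary electrophoresis of fluorescently labelled RT-PCR products, this endpoint reflects reporter mRNA in HepG2 cells harbouring exogenous NR-GAL4 reporter constructs after 24 h exposure, with DMSO as baseline.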

Structure (SMILES) | outcome
O=S(=O)(O)c1ccc2ccccc2c1 | inactive
Nc1ccc([N+](=O)[O-])cc1O | inactive
C=C(C)C(=O)OCCC(F)(F)C(F)(F)C(F)(F)C(F)(F)C(F)(C(F)(F)F)C(F)(F)F | inactive
CC(C)OC(=O)c1ccccc1C(=O)OC(C)C | inactive
CS(C)(=O)=O | inactive
FC(F)(F)C(F)(F)C(F)(F)C(F)(F)C(F)(F)C(F)(F)C(F)(F)I | inactive
C=CC/C=C/C/C=C/C/C=C/C | inactive
C1COCCN1 | inactive
C(=C(c1ccccc1)c1ccccc1)c1ccccc1 | inactive
CCc1ccc(C(c2ccc(CC)cc2)C(Cl)Cl)cc1 | inactive
COC(=O)CCC(F)(F)C(F)(F)C(F)(F)C(F)(F)F | inactive
C=CC(=O)OCC(F)(F)C(F)(F)C(F)(F)C(F)(F)COC(=O)C=C | inactive
O=P(O)(O)OCCC(F)(F)C(F)(F)C(F)(F)C(F)(F)C(F)(F)C(F)(F)F | inactive
FC(F)(Br)C(F)(F)C(F)(F)C(F)(F)C(F)(F)C(F)(F)Br | inactive
CCCCOCCOCCOC(=O)CCCCC(=O)OCCOCCOCCCC | inactive
Cc1cccc(N(C)C)c1 | inactive
N=C(N)C(F)(F)C(F)(F)C(F)(F)C(F)(F)C(F)(F)C(F)(F)C(F)(F)F | inactive
CCCCCCCCC(F)(F)C(F)(F)C(F)(F)C(F)(F)C(F)(F)C(F)(F)F | inactive
O=C(C=Cc1ccccc1)OCC=Cc1ccccc1 | inactive
O=C(CC(=O)C(F)(F)C(F)(F)F)C(F)(F)F | inactive
CNC(=S)NC | inactive
C=CC(=O)OCC(F)(F)C(F)(F)C(F)(F)C(F)(F)C(F)(F)C(F)(F)C(F)(F)F | inactive
CCCCCCOC(=O)c1ccccc1 | inactive

test system: not listed separately; experiment: ATG_M_32_TRANS: Attagene TRANS-FACTORIAL HepG2 Assay for M32 Transcription Factor (Internal Marker) (AID 2282984); settings: HepG2 Attagene TRANS M32 internal marker reporter;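 also: transcript level of a background control reporter unit measured by RT-PCR and capillary electrophoresis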
How it was run: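 HepG2 cells transiently transfected with GAL4-UAS reporter units, dosed for 24 hours. Reporter mRNA quantified by RT-PCR, 6-FAM labelling, HpaI digestion and capillary electrophoresis; internal-marker signal fitted upward relative to DMSO.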

Structure (SMILES) | outcome
O=S(=O)(O)c1ccc2ccccc2c1 | inactive
C=CC(F)(F)C(F)(F)C(F)(F)C(F)(F)C(F)(F)C(F)(F)C(F)(F)C(F)(F)C=C | inactive
COC(=O)C1CCC(C(=O)OC)CC1 (configuration not stated) | inactive
C=CC/C=C/C/C=C/C/C=C/C | inactive
CCc1ccc(C(c2ccc(CC)cc2)C(Cl)Cl)cc1 | inactive
FC(F)(F)C(F)(F)C(F)(F)C(F)(F)C(F)(F)C(F)(F)CC1CO1 (configuration not stated) | inactive
C=CC(=O)OCC(F)(F)C(F)(F)C(F)(F)C(F)(F)COC(=O)C=C | inactive
Cc1cccc(N(C)C)c1 | inactive
N=C(N)C(F)(F)C(F)(F)C(F)(F)C(F)(F)C(F)(F)C(F)(F)C(F)(F)F | inactive
CCCCCCCCC(F)(F)C(F)(F)C(F)(F)C(F)(F)C(F)(F)C(F)(F)F | inactive
O=C(C=Cc1ccccc1)OCC=Cc1ccccc1 | inactive
FC(F)(F)C(F)(F)C(F)(F)C(F)(F)C(F)(F)CCI | inactive

biological target: Nuclear receptor subfamily 4 group A member 2 (Homo sapiens) (UniProt P43354); experiment: ATG_NURR1_TRANS: Attagene TRANS-FACTORIAL HepG2 Assay for human Nuclear Receptor Related Protein 1 (NURR1) (AID 2282985); settings: HepG2 Attagene TRANS reporter, mRNA readout
How it was run: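 HepG2 cells transiently transfected with NURR1-Gal4 chimera and GAL4-UAS reporter units; after 24 hr compound exposure, reporter mRNA quantified by RT-PCR and capillary electrophoresis; gain of signal fitted against DMSO.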

Sequence of Nuclear receptor subfamily 4 group A member 2 (Homo sapiens) (P43354 whole entry, looked up, the tested form may be a part): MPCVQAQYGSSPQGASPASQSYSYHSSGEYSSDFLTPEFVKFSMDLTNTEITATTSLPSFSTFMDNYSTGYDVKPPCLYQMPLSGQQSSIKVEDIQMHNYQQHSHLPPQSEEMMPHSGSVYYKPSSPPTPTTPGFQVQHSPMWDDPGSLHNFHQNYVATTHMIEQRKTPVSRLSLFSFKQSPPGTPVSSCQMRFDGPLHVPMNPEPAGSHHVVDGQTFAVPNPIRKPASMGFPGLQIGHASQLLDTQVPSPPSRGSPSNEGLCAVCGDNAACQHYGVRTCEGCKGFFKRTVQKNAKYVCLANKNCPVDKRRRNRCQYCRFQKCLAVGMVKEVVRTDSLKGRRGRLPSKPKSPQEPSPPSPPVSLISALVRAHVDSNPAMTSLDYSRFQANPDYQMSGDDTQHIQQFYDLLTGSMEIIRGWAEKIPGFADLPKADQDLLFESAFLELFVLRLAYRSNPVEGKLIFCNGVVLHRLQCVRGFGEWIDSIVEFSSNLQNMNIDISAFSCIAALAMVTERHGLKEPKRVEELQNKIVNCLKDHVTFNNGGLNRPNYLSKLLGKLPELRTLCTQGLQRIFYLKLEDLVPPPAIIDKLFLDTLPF

Structure (SMILES) | outcome | AC50
O=S(=O)(O)c1ccc2ccccc2c1 | inactive | –
Nc1ccc([N+](=O)[O-])cc1O | inactive | –
CCN(CC)c1ccc2c(C)cc(=O)oc2c1 | inactive | –
CC(C)OC(=O)c1ccccc1C(=O)OC(C)C | inactive | –
CS(C)(=O)=O | inactive | –
CC(C)(C)c1ccc(OC2CCCCC2O)cc1 (configuration not stated) | – | 100 µM (active)
COC(=O)C1CCC(C(=O)OC)CC1 (configuration not stated) | inactive | –
C=CC/C=C/C/C=C/C/C=C/C | inactive | –
C1COCCN1 | inactive | –
C(=C(c1ccccc1)c1ccccc1)c1ccccc1 | – | 26.4 µM (active)
CCc1ccc(C(c2ccc(CC)cc2)C(Cl)Cl)cc1 | inactive | –
C=CC(=O)OCC(F)(F)C(F)(F)C(F)(F)C(F)(F)COC(=O)C=C | inactive | –
FC(F)(Br)C(F)(F)C(F)(F)C(F)(F)C(F)(F)C(F)(F)Br | inactive | –
CCCCOCCOCCOC(=O)CCCCC(=O)OCCOCCOCCCC | inactive | –
N=C(N)C(F)(F)C(F)(F)C(F)(F)C(F)(F)C(F)(F)C(F)(F)C(F)(F)F | inactive | –
CCCCCCCCC(F)(F)C(F)(F)C(F)(F)C(F)(F)C(F)(F)C(F)(F)F | inactive | –
Nc1cc(Cl)c(N)c(Cl)c1 | inactive | –
CCCCCCC(C)OC(=O)CCCCC(=O)OC(C)CCCCCC (configuration not stated) | inactive | –
O=C(CC(=O)C(F)(F)C(F)(F)F)C(F)(F)F | inactive | –
FC(F)(F)C(F)(F)C(F)(F)C(F)(F)C(F)(F)CCI | inactive | –
CNC(=S)NC | inactive | –
C=CC(=O)OCC(F)(F)C(F)(F)C(F)(F)C(F)(F)C(F)(F)C(F)(F)C(F)(F)F | inactive | –
CCCCNc1ccccc1 | inactive | –
